Experimental data taken from PubChem BioAssay (NCATS).
Records with an inconclusive call do not appear. Calls of active or inactive are those of the source. Unless noted, calls come from the whole dose curve; as a rule, active = well fitted cell-killing curve with a large enough effect; inconclusive = small, poorly fitted or top-dose-only effect; inactive = flat fitted curve, though single readings scatter.

Legend:
[1] = Cell Viability - LYMP2-025 (AID 976);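 note: series mostly up to about 92 µM; plate controls were DMSO only for no effect and tetraoctylammonium bromide control for full effect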
Method in brief: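 CellTiter-Glo luminescence (cellular ATP) after 24 h compound exposure at 37 C; LYMP2-025 human lymphoblastoid cells, 2500/well, complete medium. Tetraoctylammonium bromide positive control. AC50 by Hill equation fit of qHTS concentration-response.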

[2] = Cell Viability - LYMP2-002 (AID 977);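 note: series mostly up to about 92 µM; plate controls were DMSO only for no effect and 92 µM tetraoctylammonium bromide for full effect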
Method in brief: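 In this qHTS viability screen, 2500 human lymphoblastoid cells per well receive compound for 24 hr at 37 C, and luciferase-based ATP luminescence gives the viability signal. Tetraoctylammonium bromide serves as positive control.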

[3] = Cell Viability - LYMP2-006 (AID 978);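 note: series mostly up to about 92 µM; cells exposed to compound for 24 hours; % is set by controls: 0 for no effect and ±100 for the full control effect; nearly all actives have a fitted effect of over 60% in size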
Method in brief: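 Human lymphoblastoid cells (LYMP2-006), 2500/well in complete medium, were treated with compound for 24 hr at 37 C. Cellular ATP was read by CellTiter-Glo luminescence after 30 min, and AC50 values came from Hill-equation fits of concentration-response data.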

[4] = Cell Viability - LYMP2-007 (AID 979);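 note: cells exposed to compound for 24 h before reading; 0% = DMSO only and the negative end = 92 µM tetraoctylammonium bromide; nearly all actives have a fitted effect of over 60% in size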
Method in brief: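 qHTS cytotoxicity: 2500 cells/well, 5 hr 37 C settle, compound 24 hr 37 C, CellTiter-Glo 30 min RT, luminescence. Decrease in ATP = toxicity. AC50 by standard Hill equation; tetraoctylammonium bromide positive control.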

[5] = Cell Viability - LYMP2-008 (AID 980); note: % is set by controls: 0 for no effect and ±100 for the full control effect; nearly all actives have a fitted effect of over 60% in size
Method in brief: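 Luminescent ATP read-out (CellTiter-Glo, 30 min RT) after 24 hr compound exposure at 37 C of human lymphoblastoid cells in complete medium. Decrease in ATP taken as cytotoxicity; AC50 derived by standard Hill fit of qHTS concentration-response data.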

[6] = Cell Viability - LYMP2-010 (AID 981);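 note: cells exposed to compound for 24 hours at 37 °C; % is set by controls: 0 for no effect and ±100 for the full control effect; nearly all actives have a fitted effect of over 55% in size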
Method in brief: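 qHTS cytotoxicity, 1536-well: 2500 cells/well, 5 hr settle, 24 hr compound at 37 C, CellTiter-Glo 30 min RT, luminescence read. Decrease in ATP = toxicity; AC50 via standard Hill equation. Positive control tetraoctylammonium bromide.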

[7] = Cell Viability - LYMP2-012 (AID 982);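 note: cellular ATP by luciferase luminescence where a drop means cytotoxicity; cells exposed to compound for one day before reading; 0% = DMSO only and full loss = 92 µM tetraoctylammonium bromide; nearly all actives have a fitted effect of over 55% in size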
[8] = Cell Viability - LYMP2-014 (AID 983);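 note: series mostly up to about 92 µM; plate controls were DMSO only for no effect and 92 µM tetraoctylammonium bromide for full effect; nearly all actives have a fitted effect of over 50% in size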
Method in brief: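 2500 cells/well, 5 hr 37 C; cpd 24 hr 37 C, complete medium; CellTiter-Glo 30 min RT, luminescence; ATP loss = toxicity; AC50 via Hill eqn; tetraoctylammonium bromide positive control.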

[9] = Cell Viability - LYMP2-016 (AID 984);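 note: cells exposed to compound for 24 hours at 37 °C; % is set by controls: 0 for no effect and ±100 for the full control effect; nearly all actives have a fitted effect of over 55% in size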
Method in brief: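 Human lymphoblastoid LYMP2-016 cells, 2500 per well, treated with compounds for 24 h at 37 C. Viability read as intracellular ATP by CellTiter-Glo luminescence after 30 min at room temperature; AC50 from Hill fits of concentration-response.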

[10] = Cell Viability - LYMP2-018 (AID 985);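 note: plate controls were DMSO only for no effect and tetraoctylammonium bromide at 92 µM for full effect; nearly all actives have a fitted effect of over 50% in size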
Method in brief: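 2500 cells/well; 5 hr 37 C; cmpd 24 hr 37 C, complete medium; CellTiter-Glo 30 min RT; luminescence. Tetraoctylammonium bromide positive control. AC50 via Hill fit.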

[11] = Cell Viability - LYMP2-020 (AID 986);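 note: series mostly up to about 92 µM; plate controls were DMSO only for no effect and tetraoctylammonium bromide at 92 µM for full effect; nearly all actives have a fitted effect of over 55% in size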
Method in brief: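 qHTS, 2500 cells/well; 5 hr then 24 hr compound exposure, 37 C; CellTiter-Glo luminescence after 30 min RT; ATP decrease taken as cytotoxicity; AC50 via Hill equation; tetraoctylammonium bromide positive control.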

[12] = Cell Viability - LYMP2-022 (AID 987)
Method in brief: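 Luminescent ATP read-out (CellTiter-Glo, 30 min, RT) after 24 hr, 37 C compound exposure of 2500 human lymphoblastoid cells/well in complete medium. Cytotoxicity taken as concentration-dependent ATP loss; AC50 from standard Hill equation.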

[13] = Cell Viability - LYMP2-024 (AID 988);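 note: plate controls were DMSO only for no effect and 92 µM tetraoctylammonium bromide for full effect; nearly all actives have a fitted effect of over 60% in size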
Method in brief: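 ATP-based luminescence (CellTiter-Glo, 30 min RT) after 24 h compound exposure at 37 C of 2500 lymphoblastoid cells/well; decrease in ATP taken as cytotoxicity. qHTS concentration-response fitted to standard Hill equation for AC50.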

[14] = Cell Viability - LYMP2-026 (AID 989); note: % is set by controls: 0 for no effect and ±100 for the full control effect; nearly all actives have a fitted effect of over 50% in size
Method in brief: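 qHTS cytotoxicity: 2500 cells/well, 5 hr 37 C, compound 24 hr 37 C, CellTiter-Glo 30 min RT, luminescence. Tetraoctylammonium bromide positive control. AC50 via standard Hill fit.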

[15] = Cell Viability - LYMP1-002 - Assay at 24 hr (AID 993); note: % is set by controls: 0 for no effect and ±100 for the full control effect
Method in brief: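 CellTiter-Glo luminescence (intracellular ATP) after 24 h compound exposure, 37 C, in LYMP1-002 human lymphoblastoid cells; decreased ATP taken as cytotoxicity. AC50 from standard Hill fit of concentration-response curves.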

[16] = qHTS Assay for Identification of Small Molecule Inducers of Hypoxia Response (AID 2120; active = well fitted curve in the direction sought with a large enough effect in the signal ratio, with a control signal flat, not every such curve was filed as active; the % refers to the signal ratio; note: 0% is about no effect)
Method in brief: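 Read-out: CCF4 FRET emission ratio 460nm/530nm (excitation 405nm), converted to %Activity, with AC50 fitted across a compound titration. ME-180 cells carried an HRE-driven beta-lactamase reporter; compound exposure 17 h, 37 degrees C.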

[17] = target: Estrogen receptor (Homo sapiens) (UniProt P03372); assay: qHTS assay for small molecule antagonists of estrogen receptor alpha signaling (AID 588513; active = well fitted curve in the direction sought with a large enough effect in the signal ratio, with a control signal flat, not every such curve was filed as active; the % refers to the signal ratio; note: % is set by controls: 0 for no effect and ±100 for the full control effect)
Chain of Estrogen receptor (Homo sapiens) (P03372 whole entry, looked up): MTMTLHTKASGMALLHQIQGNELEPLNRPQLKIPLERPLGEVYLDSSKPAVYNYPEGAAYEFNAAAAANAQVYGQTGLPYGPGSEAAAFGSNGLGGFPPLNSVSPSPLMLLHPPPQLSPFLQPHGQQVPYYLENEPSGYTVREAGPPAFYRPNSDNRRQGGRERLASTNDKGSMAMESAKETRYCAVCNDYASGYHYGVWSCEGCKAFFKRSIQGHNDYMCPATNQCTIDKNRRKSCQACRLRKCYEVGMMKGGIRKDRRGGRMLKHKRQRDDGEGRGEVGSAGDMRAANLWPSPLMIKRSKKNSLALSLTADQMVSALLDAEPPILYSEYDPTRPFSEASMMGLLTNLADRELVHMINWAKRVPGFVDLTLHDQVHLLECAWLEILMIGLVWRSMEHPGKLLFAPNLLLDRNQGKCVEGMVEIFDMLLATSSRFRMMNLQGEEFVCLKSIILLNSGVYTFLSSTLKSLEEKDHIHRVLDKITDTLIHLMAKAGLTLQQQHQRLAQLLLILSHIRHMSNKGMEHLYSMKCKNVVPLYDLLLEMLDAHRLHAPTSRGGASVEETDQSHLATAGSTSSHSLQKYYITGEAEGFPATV
Method in brief: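 ER-alpha-UAS-bla GripTite HEK 293 cells in 2% charcoal/dextran-treated FBS medium; compounds titrated (1:2, duplicate), then stimulated with 0.5 nM 17-beta-estradiol for 18 h at 37C. CCF4 beta-lactamase fluorescence; Hill-fit IC50 and efficacy.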

[18] = target: Estrogen receptor (Homo sapiens) (UniProt P03372); assay: qHTS assay for small molecule agonists of estrogen receptor alpha signaling (AID 588514; calls by dose curve;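 note: 0% = vehicle only and 100% = reference agonist; nearly all actives have a fitted effect of over 70% in size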)
Method in brief: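 Read-out: CCF4 fluorescence from a beta-lactamase reporter in ER-alpha-UAS-bla HEK 293 cells after 18 hrs of compound exposure at 37 C. Normalized to 20 nM 17-beta-estradiol (100%) and DMSO (0%).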

[19] = Cell Viability - LYMP1-002 - Assay at 40 hr (AID 994)
Method in brief: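 qHTS cytotoxicity; 2500 cells/well, 5 hr 37 C settle, compound 40 hr 37 C. CellTiter-Glo, 30 min RT, luminescence (ATP). Concentration-response, Hill fit → AC50. Pos. ctrl tetraoctylammonium bromide.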

[20] = target: Androgen receptor (Homo sapiens) (UniProt P10275); assay: qHTS assay for small molecule agonists of androgen receptor signaling (AID 588515; active = well fitted curve in the direction sought with a large enough effect in the signal ratio, with a control signal flat; the % refers to the signal ratio; note: % is set by controls: 0 for no effect and ±100 for the full control effect); conditions: AR-UAS-bla HEK293, beta-lactamase ratio, agonist 16 h; stronger effect = higher value
Chain of Androgen receptor (Homo sapiens) (P10275 whole entry, looked up): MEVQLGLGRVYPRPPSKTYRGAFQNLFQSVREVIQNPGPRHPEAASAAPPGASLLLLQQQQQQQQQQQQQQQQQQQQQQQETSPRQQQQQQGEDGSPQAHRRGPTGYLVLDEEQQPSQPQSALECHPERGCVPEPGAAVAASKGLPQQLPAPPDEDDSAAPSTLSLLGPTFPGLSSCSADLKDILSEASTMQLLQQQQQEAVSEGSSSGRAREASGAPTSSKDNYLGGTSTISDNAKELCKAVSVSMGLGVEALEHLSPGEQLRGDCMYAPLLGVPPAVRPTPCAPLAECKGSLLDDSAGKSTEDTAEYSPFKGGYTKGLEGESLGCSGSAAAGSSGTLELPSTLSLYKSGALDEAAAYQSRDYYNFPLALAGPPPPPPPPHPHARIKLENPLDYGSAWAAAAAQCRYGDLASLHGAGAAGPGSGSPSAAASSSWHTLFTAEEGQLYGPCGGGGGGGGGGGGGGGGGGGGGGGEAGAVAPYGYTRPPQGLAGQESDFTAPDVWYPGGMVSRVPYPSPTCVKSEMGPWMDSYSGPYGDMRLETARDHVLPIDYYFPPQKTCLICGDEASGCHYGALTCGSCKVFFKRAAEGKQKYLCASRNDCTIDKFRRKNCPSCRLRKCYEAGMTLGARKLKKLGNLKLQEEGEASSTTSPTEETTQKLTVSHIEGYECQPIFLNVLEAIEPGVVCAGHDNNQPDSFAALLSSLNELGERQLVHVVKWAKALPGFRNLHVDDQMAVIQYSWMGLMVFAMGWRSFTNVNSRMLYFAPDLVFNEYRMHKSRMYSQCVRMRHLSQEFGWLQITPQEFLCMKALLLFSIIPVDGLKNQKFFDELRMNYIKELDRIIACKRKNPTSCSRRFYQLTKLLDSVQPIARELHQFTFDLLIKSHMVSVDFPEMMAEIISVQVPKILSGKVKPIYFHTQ
Method in brief: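 Stimulation of an AR-responsive β-lactamase reporter in GripTite HEK293 cells was measured after 16 h compound exposure at 37 °C, via CCF4 fluorescence after 2 h RT. EC50 from Hill fits, normalized to R1881 at 30 nM.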

Cc1nc2ccc(Cl)cc2[nH]1
inactive: Potency [1] | Potency [2] | Potency [3] | Potency [4] | Potency [5] | Potency [6] | Potency [7] | Potency [8] | Potency [9] | Potency [10] | Potency [11] | Potency [12] | Potency [13] | outcome [14] | Potency [15] | outcome [16] | outcome [17] | Potency [18]

Nc1cccc([N+](=O)[O-])c1
inactive: Potency [1] | Potency [2] | Potency [3] | Potency [5] | Potency [6] | Potency [7] | Potency [8] | Potency [9] | Potency [10] | Potency [11] | Potency [12] | Potency [13] | outcome [14] | Potency [15] | Potency [19] | outcome [16] | outcome [17] | Potency [18] | activation [20] -5.67%

CCCC(Cl)CCCC(Cl)CCC(Cl)CCC(Cl)CCC(Cl)CCCC(Cl)CCC (centres undefined)
inactive: Potency [1] | Potency [2] | Potency [3] | Potency [5] | Potency [6] | Potency [7] | Potency [8] | Potency [9] | Potency [10] | Potency [11] | Potency [12] | Potency [13] | outcome [14] | Potency [15] | Potency [19] | outcome [16] | outcome [17] | Potency [18] | activation [20] -5.75%

c1ccc2c(c1)ccc1ncccc12
inactive: Potency [1] | Potency [2] | Potency [3] | Potency [4] | Potency [5] | Potency [6] | Potency [7] | Potency [8] | Potency [9] | Potency [10] | Potency [11] | Potency [12] | outcome [14] | Potency [15] | Potency [19] | outcome [16] | outcome [17] | Potency [18] | activation [20] 7.08%

O=C1CCCCC1
inactive: Potency [1] | Potency [2] | Potency [3] | Potency [4] | Potency [5] | Potency [6] | Potency [7] | Potency [8] | Potency [9] | Potency [10] | Potency [12] | Potency [13] | outcome [14] | Potency [15] | Potency [19] | outcome [16] | outcome [17] | Potency [18] | activation [20] 14.6%

Cc1ccc2cccnc2c1
inactive: Potency [1] | Potency [2] | Potency [3] | Potency [4] | Potency [5] | Potency [6] | Potency [7] | Potency [8] | Potency [9] | Potency [10] | Potency [11] | Potency [12] | outcome [14] | Potency [15] | Potency [19] | outcome [16] | outcome [17] | Potency [18] | activation [20] 14.8%

CCN(Cc1ccccc1)c1ccccc1
inactive: Potency [1] | Potency [2] | Potency [3] | Potency [4] | Potency [5] | Potency [6] | Potency [7] | Potency [8] | Potency [10] | Potency [12] | Potency [13] | outcome [14] | Potency [15] | Potency [19] | outcome [16] | outcome [17] | Potency [18] | activation [20] 11.1%

CCOc1cc(OCC)c(C(C)=O)cc1OCC
inactive: Potency [1] | Potency [2] | Potency [3] | Potency [5] | Potency [6] | Potency [7] | Potency [8] | Potency [9] | Potency [10] | Potency [11] | Potency [12] | Potency [13] | Potency [15] | outcome [16] | outcome [17] | Potency [18] | activation [20] -14.7%

CCOC(=O)OCC
inactive: Potency [1] | Potency [2] | Potency [3] | Potency [4] | Potency [5] | Potency [6] | Potency [7] | Potency [8] | Potency [9] | Potency [10] | Potency [11] | Potency [12] | Potency [13] | outcome [14] | Potency [15] | Potency [19] | outcome [16] | outcome [17] | Potency [18]

Cc1cccc(C)c1O
inactive: Potency [1] | Potency [2] | Potency [3] | Potency [4] | Potency [5] | Potency [6] | Potency [7] | Potency [8] | Potency [9] | Potency [10] | Potency [11] | Potency [12] | Potency [13] | Potency [15] | Potency [19] | outcome [16] | outcome [17] | Potency [18] | activation [20] -2.64%

CC(C)c1ccccc1
inactive: Potency [1] | Potency [2] | Potency [3] | Potency [4] | Potency [5] | Potency [6] | Potency [7] | Potency [8] | Potency [9] | Potency [10] | Potency [11] | Potency [12] | outcome [14] | Potency [15] | Potency [19] | outcome [16] | outcome [17] | Potency [18] | activation [20] -0.119%

Nc1cc(S(=O)(=O)O)ccc1O
inactive: Potency [1] | Potency [2] | Potency [3] | Potency [4] | Potency [5] | Potency [6] | Potency [7] | Potency [8] | Potency [9] | Potency [10] | Potency [11] | Potency [12] | Potency [13] | Potency [19] | outcome [16] | outcome [17] | Potency [18] | activation [20] 14.7%

O=P(O)(OCc1ccccc1)OCc1ccccc1
inactive: Potency [1] | Potency [2] | Potency [3] | Potency [4] | Potency [5] | Potency [6] | Potency [7] | Potency [8] | Potency [9] | Potency [10] | Potency [11] | Potency [12] | Potency [13] | outcome [14] | Potency [15] | Potency [19] | outcome [16] | outcome [17] | Potency [18]

Fc1ccccc1
inactive: Potency [1] | Potency [2] | Potency [3] | Potency [4] | Potency [5] | Potency [6] | Potency [7] | Potency [8] | Potency [9] | Potency [10] | Potency [11] | Potency [12] | Potency [13] | outcome [14] | Potency [15] | outcome [16] | outcome [17] | Potency [18]

Nc1cccc(S(=O)(=O)O)c1
inactive: Potency [1] | Potency [2] | Potency [3] | Potency [4] | Potency [5] | Potency [6] | Potency [7] | Potency [8] | Potency [9] | Potency [10] | Potency [11] | Potency [12] | Potency [13] | outcome [14] | Potency [15] | Potency [19] | outcome [16] | outcome [17] | Potency [18] | activation [20] 6.82%

Cc1ccc(C)cc1
inactive: Potency [1] | Potency [2] | Potency [3] | Potency [4] | Potency [5] | Potency [6] | Potency [7] | Potency [8] | Potency [9] | Potency [10] | Potency [12] | Potency [13] | outcome [14] | Potency [15] | Potency [19] | outcome [16] | outcome [17] | Potency [18] | activation [20] 10.6%
